The nature of assay [1]: Wnt pathway potentiators raising nuclear beta-catenin – imaging, WNT3A-conditioned medium, mouse C2C12, NPC library, primary screen (AID 1117326; in the data active = nuclear beta-catenin stimulation mostly above about 4.2%, no sharp cut-off; inactive = mostly below about 10%). The conditions noted are these: stronger effect = higher value.
Assay [2] in a line: stimulators of insulin release from INS-1E, primary screen, cell-based, 5 mM glucose, NPC library (AID 1117329;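 active = compound raises insulin release from rat beta cells at 5 mM glucose, no numeric limit stated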). As to conditions: rat INS-1E insulin secretion, at 10 µM, stronger effect = higher value.
The nature of assay [3]: growth inhibition of GSK3B-pretreated HCT116 cells – cell-based, CellTiter-Glo, 0.2 to 20 µM (AID 1117336;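 active = compounds lowering colon cancer cell viability after pretreatment blocking the GSK3B kinase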). As to conditions: HCT116 viability after GSK3B inhibitor, at 20 µM, stronger effect = higher value. In general terms: In ATP-based viability assays light output follows the ATP content of the culture.
The nature of assay [4]: inhibition of endothelial tube formation, primary screen, imaging, VEGF stimulated, CD31 staining, tube area, NPC library (AID 1117340;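 active = compound that reduces growth-factor-driven endothelial tube area in a mixed cell culture, no cutoff stated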). As to conditions: VEGF-stimulated ADSC/ECFC co-culture, at 10 µM, stronger effect = higher value.
Assay [5] in a line: GLP1 release stimulators, primary, NCI-H716, NPC library (AID 1117341;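 active = compound raises GLP1 secretion from the human gut endocrine cells, with no numeric limit stated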). As to conditions: NCI-H716 cells, at 10 µM, stronger effect = higher value.
A short description of assay [6]: HCT116 colon cancer cell growth inhibition, primary screen, CellTiter-Glo luminescence, NPC library (AID 1117342;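 active = compounds that lower survival of HCT116 colon cancer cells in the luminescence readout, no numeric limit stated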). The conditions noted are these: at 20 µM (top of the series).
Assay [7] is described as follows: reduced SW480 viability measured with CellTiter-Glo, NPC library, primary (AID 1117343;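 active = compounds that lower viability of the colon cancer cells in the luminescence readout, with no numeric limit stated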). The conditions noted are these: CellTiter-Glo luminescence; at 20 µM (top of the series) unless noted.
A short description of assay [8]: NPC library primary testing for decreased DLD-1 cell viability via CellTiter-Glo (AID 1117346;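 active = compounds that lower survival of DLD-1 colon cancer cells in the luminescence readout, no cutoff given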). The conditions noted are these: DLD-1 viability, CellTiter-Glo luminescence; at 20 µM (top of the series).
The nature of assay [9]: viability loss with induced miR-34 in A549 – imaging, A549 dox-inducible miR-34, nuclei and caspase counts, primary screen (AID 1347080). As to conditions: A549 miR-34 inducible, Hoechst nuclei count, 48 h.
Assay [10] can be described thus: MELAS cybrid and Rieske KO viability enhancers – cell-based, MELAS cybrids, Rieske KO mouse fibroblasts, CellTiter-Glo, primary screen (AID 1508586;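 active = mean z-score across replicates of 1.96 or higher in either the MELAS or the Rieske mutant cell line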;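 note: z relative to plate mean and SD of compound and empty wells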). As to conditions: low glucose.
For assay [11], the target named is NAD(+) hydrolase SARM1 (Homo sapiens) (UniProt Q6SZW1). The assay is described as follows: blocking NAD cleavage by SARM1 SAM-TIR – cell lysate, NAD-Glo luminescence (AID 1508614;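 active = compound whose remaining NAD level is above about 45 nM, limit read from the data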;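 note: higher remaining NAD means stronger inhibition of SARM1 NADase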). As to conditions: SAM-TIR HEK293T lysate NADase, at 1 µM, stronger effect = higher value.
Assay [12] in a line: compounds altering viability of human ES cells (AID 493140; call rule not given here;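 note: cells exposed to compounds for four days before counting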). The conditions noted are these: human embryonic stem cell survival screen; stronger effect = higher value.
A short description of assay [13]: P. berghei load reduction in hepatocytes – cell-based, HepG2, luciferase luminescence, HepG2 viability, primary screen (AID 624349; in the data active = parasite load remaining mostly below about 12%, no sharp cut-off; inactive = mostly above about 10%;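 note: 100% = mean of DMSO negative control wells on the same plate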). The conditions noted are these: P. berghei liver stage in HepG2, luciferase luminescence, concentration not given here; parasite load remaining: stronger effect = lower value; viability: measured here: HepG2 viability without parasites.
Assay [14] concerns the target Mitogen-activated protein kinase 7 (Homo sapiens) (UniProt Q13164). The assay is described as follows: Gal4-ERK5 driven luciferase induction – cell-based, HTS, primary screen (AID 1508626;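 active = luciferase signal above three times the same-plate solvent-only control wells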;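 note: luciferase driven by Gal4-ERK5 fusion binding five Gal4 sites before minimal TATA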). The conditions noted are these: HeLa Gal4-ERK5 transactivation, 18 h, at 5 µM, stronger effect = higher value.
Assay [15] is described as follows: galactose survival enhancers in mitochondrial complex I cybrids – cell-based, galactose medium, ATP luminescence, primary screen (AID 1645843;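 active = z-score of at least 1.8 in each of two replicates, scored against plate mean and spread of sample wells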;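 note: positive z means more ATP and so rescue of galactose-driven cybrid death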). The conditions noted are these: complex I mutant cybrid cells, 72 h, stronger effect = higher value.
[16] abbreviates: stronger effect = lower value, cell number ratio, induced over uninduced.
The mark [17] stands for this setting: measured here: relative caspase fold change +Dox/-Dox.
The mark [18] stands for this setting: measured here: total cells with miR-34 induction, stronger effect = lower value.
The mark [19] stands for this setting: measured here: total cells without miR-34 induction.
Where [20] appears, read: MELAS cybrid survival, CellTiter-Glo 48 h, stronger effect = higher value.
Where [21] appears, read: Rieske KO mouse fibroblast survival, CellTiter-Glo 72 h.

Where “and” joins values, the source holds several entries; their conditions need not be identical. Equal values may be shown once. Calls of active or inactive are those of the source.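 Rule for the calls, unless noted: active = compounds whose cell count with miR-34 switched on is under 0.7 times the count with it off; inactive = the rest.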

Sequence of NAD(+) hydrolase SARM1 (Homo sapiens) (Q6SZW1 whole entry, looked up): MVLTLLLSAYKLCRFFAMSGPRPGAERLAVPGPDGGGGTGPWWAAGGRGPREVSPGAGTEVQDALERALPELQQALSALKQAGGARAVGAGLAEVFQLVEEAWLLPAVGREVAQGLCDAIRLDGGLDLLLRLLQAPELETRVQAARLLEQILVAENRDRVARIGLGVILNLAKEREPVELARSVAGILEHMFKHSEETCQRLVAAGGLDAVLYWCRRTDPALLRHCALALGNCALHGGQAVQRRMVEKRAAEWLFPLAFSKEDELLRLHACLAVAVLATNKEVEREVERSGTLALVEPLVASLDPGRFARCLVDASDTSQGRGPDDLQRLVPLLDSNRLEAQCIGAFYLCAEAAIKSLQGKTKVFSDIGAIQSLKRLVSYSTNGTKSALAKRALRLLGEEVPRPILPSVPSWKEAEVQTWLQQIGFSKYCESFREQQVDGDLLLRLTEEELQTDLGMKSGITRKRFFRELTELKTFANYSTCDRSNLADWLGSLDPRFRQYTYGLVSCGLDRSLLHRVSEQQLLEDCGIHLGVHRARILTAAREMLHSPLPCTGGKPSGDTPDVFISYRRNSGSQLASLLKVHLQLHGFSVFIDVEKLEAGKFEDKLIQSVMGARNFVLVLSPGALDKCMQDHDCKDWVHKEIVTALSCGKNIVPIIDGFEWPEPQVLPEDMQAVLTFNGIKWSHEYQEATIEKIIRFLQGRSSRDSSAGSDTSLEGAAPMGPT
Sequence of Mitogen-activated protein kinase 7 (Homo sapiens) (Q13164 whole entry, looked up, the tested form may be a part): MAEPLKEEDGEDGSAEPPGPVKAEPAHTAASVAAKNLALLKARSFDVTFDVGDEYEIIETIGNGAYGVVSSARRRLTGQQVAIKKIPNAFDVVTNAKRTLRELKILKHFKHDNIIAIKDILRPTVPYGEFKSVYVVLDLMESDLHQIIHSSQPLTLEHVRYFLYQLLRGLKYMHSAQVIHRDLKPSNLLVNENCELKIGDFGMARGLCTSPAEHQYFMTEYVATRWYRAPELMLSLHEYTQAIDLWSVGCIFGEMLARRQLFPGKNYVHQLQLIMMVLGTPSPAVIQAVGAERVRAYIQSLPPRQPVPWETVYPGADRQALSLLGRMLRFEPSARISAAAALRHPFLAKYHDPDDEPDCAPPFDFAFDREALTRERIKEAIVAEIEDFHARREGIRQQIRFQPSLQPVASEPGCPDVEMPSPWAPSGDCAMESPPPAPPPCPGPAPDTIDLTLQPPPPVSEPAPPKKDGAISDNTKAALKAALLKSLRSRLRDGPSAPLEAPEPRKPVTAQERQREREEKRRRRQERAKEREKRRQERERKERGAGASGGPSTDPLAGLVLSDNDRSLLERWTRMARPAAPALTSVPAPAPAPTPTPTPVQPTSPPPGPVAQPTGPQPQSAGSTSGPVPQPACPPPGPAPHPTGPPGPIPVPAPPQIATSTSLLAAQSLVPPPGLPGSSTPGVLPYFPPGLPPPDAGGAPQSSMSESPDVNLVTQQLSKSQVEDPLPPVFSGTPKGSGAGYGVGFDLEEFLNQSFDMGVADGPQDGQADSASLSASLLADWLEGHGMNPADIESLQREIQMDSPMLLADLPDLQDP

Take `C=CCNC(N)=S`: the nuclear beta-catenin stimulation in assay [1] (at 10 µM) was 5.1% (inactive); in assay [1] (stimulation, at 2 µM), 2.3%. Further, in assay [2], the insulin secretion stimulation is -0.8% (inactive). In assay [3], the viability decrease is -2.15% (inactive). Further, in assay [4], the tube area decrease was -31.3% (inactive). In addition, the GLP1 secretion stimulation in [5] is -0.3% (inactive). The inhibition of viability in [6] is -19.1% (inactive). Also, the viability decrease (inhibition) was 23.8% (active) in [7] and -4.7% (inactive) in assay [8]. In addition, the fold change in [9] (setting [16]) was 0.867 (inactive) and 0.831 (inactive); in assay [9] (setting [17]), 1.24 and 0.686. For the same compound, the cell count is 7540 and 8140 in assay [9] (setting [18]); 8690 and 9790 in [9] (setting [19]). The z-score in assay [10] (setting [20]) was -0.239 (inactive); in assay [10] (setting [21]) it was -0.148. The remaining NAD in assay [11] is 10 nM (inactive).
As a reminder, the viability is a read-out of living cells in per cent, often relative to untreated cells. As to `C#C[C@]1(OC(C)=O)CC[C@H]2[C@@H]3CCC4=C[C@@H](OC(C)=O)CC[C@@H]4[C@H]3CC[C@@]21C`, the survival in [12] was 3.67 (inactive). Besides, in [13], the parasite load remaining is 82.1% (inactive). For the same compound, the viability in assay [13] worked out at 93.8%. For the same compound, the nuclear beta-catenin stimulation is 4.6% (inactive) in assay [1] (at 10 µM) and 2.1% in assay [1] (stimulation, at 2 µM). For the same compound, in [2], the insulin secretion stimulation is 0.1% (inactive). Besides, in assay [3], the viability decrease was -55.2% (inactive). Moreover, in [4], the tube area decrease was -2.9% (inactive). For the same compound, in [5], the GLP1 secretion stimulation is -2.3% (inactive). Moreover, the inhibition of viability in assay [6] was 45% (inactive). The figures for the viability decrease (inhibition) in assay [7] and in [8] were 80.6% (active) and 64.6% (active), respectively. Moreover, the fold change in assay [9] (setting [16]) was 0.877 (inactive); in [9] (setting [17]), 1.09. In addition, the cell count came to 9000 in assay [9] (setting [18]) and 10300 in assay [9] (setting [19]). Moreover, the z-score was -0.135 (inactive) in [10] (setting [20]) and 0.556 in assay [10] (setting [21]). Also, in assay [11], the remaining NAD is 10 nM (inactive). The luciferase signal in assay [14] was 64 AU (inactive).
`CC(=O)OCC(=O)[C@@]1(O)CC[C@H]2[C@@H]3CCC4=CC(=O)C=C[C@]4(C)[C@@]3(F)[C@@H](O)C[C@@]21C`: the survival in assay [12] was 8 (inactive). Also, the parasite load remaining in assay [13] is 53.1% (inactive) and 126% (inactive). Moreover, the viability in assay [13] was 50.3% and 103%. The nuclear beta-catenin stimulation in assay [1] (at 10 µM) is 0.8% (inactive); in [1] (stimulation, at 2 µM) it was 0%. For the same compound, the insulin secretion stimulation in assay [2] was -2.1% (inactive). For the same compound, the viability decrease in assay [3] was 9.45% (inactive). Besides, the tube area decrease in assay [4] was -21.7% (inactive). Further, the GLP1 secretion stimulation in assay [5] was 3.3% (inactive). Besides, in assay [6], the inhibition of viability was -4.3% (inactive). Further, the viability decrease (inhibition) in assay [7] is 42.5% (inactive); in [8] it was 23% (inactive). The fold change in assay [9] (setting [16]) is 0.893 (inactive); in [9] (setting [17]), 1.25. For the same compound, the cell count in [9] (setting [18]) turned out to be 4910; in assay [9] (setting [19]), 5500. Moreover, the figures for the z-score in assay [10] (setting [20]) and in [10] (setting [21]) were -1.23 (inactive) and 0.0318, respectively. In addition, in assay [11], the remaining NAD was 10 nM (inactive).
As to `NC(CO)(CO)CO`, the nuclear beta-catenin stimulation is 1.8% (inactive) in assay [1] (at 10 µM) and 3.7% in [1] (stimulation, at 2 µM). The insulin secretion stimulation in assay [2] was -0.6% (inactive). Besides, the viability decrease in assay [3] is -2.3% (inactive). Also, the tube area decrease in [4] is -6% (inactive). The GLP1 secretion stimulation in assay [5] was 3.3% (inactive). Also, the inhibition of viability in [6] was -37% (inactive). Also, the results for the viability decrease (inhibition) in assay [7] and in assay [8] were -8% (inactive) and 2.75% (inactive), respectively. The fold change in [9] (setting [16]) was 0.909 (inactive); in assay [9] (setting [17]), 0.61. The cell count amounted to 8750 in assay [9] (setting [18]) and 9620 in assay [9] (setting [19]). The figures for the z-score in assay [10] (setting [20]) and in assay [10] (setting [21]) were -0.338 (inactive) and -0.156, respectively.
Turning to `O=c1[nH]c(=O)c2[nH]c(=O)[nH]c2[nH]1`, the nuclear beta-catenin stimulation is -2.4% (inactive) in assay [1] (at 10 µM) and -1.6% in [1] (stimulation, at 2 µM). Besides, the insulin secretion stimulation in [2] is -0.2% (inactive). Besides, in [3], the viability decrease was -5.9% (inactive). In addition, the tube area decrease in assay [4] is 8.1% (inactive). Moreover, in assay [5], the GLP1 secretion stimulation is -2.2% (inactive). The inhibition of viability in [6] was -5.8% (inactive). Besides, the viability decrease (inhibition) in assay [7] is -9.2% (inactive); in assay [8], 9.1% (inactive). For the same compound, the fold change was 0.877 (inactive) in assay [9] (setting [16]) and 0.666 in assay [9] (setting [17]). In addition, the cell count in assay [9] (setting [18]) is 8320; in assay [9] (setting [19]) it was 9490. Further, the z-score in assay [10] (setting [20]) is 0.618 (inactive); in assay [10] (setting [21]), 0.253; in assay [15] it was 0.705 (inactive).

Values taken from PubChem BioAssay.
